# Compound activity (PubChem BioAssay)
# Hits are enriched below; roughly 11% of the tested compounds scored in any of these assays.
# PNC inhibitor: perinucleolar compartment assembly inhibition | PC3M PTB-GFP, PNC prevalence imaging, 16 h; hits give low values | activity change (PNC), negative = inhibition, % at 10 µM | 140,000 tested, 3.1% active;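 active = readout at or below -70, meaning at least 70% loss of cells showing the perinucleolar compartment, a nuclear body marking cancer cells; inconclusive = readout between -30 and a set limit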;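 also: plate controls were DMSO wells for no effect and camptothecin positive control wells for full effect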
#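 PC3M cells stably expressing PTB-GFP, 750–1000 cells/well, treated 16 h at 37 °C with compound (23 nl of library stock), in duplicate. After paraformaldehyde fixation and Hoechst stain, imaged at 20x; PNC prevalence scored by image analysis.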
# HPGD inh: HPGD (human) dehydrogenase inhibition; Potency, µM, for the others: top-dose activity change, negative = inhibition, usual class: inhibitors; AID 894; purified HPGD, NADH fluorescence kinetic, PGE2 substrate; P15428; 150,000 tested, 4.3% active; also: potency is read from the fitted curve at half-maximal effect
#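 20 nM HPGD preincubated 15 min at room temperature with compound in 50 mM Tris-HCl pH 8, 0.01% Tween 20. Started with 1 mM NAD+ and 30 uM prostaglandin E2; NADH fluorescence (360/450 nm) read 5 times over 30-s intervals, last minus first.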
# ALDH1A1 inh: ALDH1A1 (human) enzyme inhibition; P00352; Potency, µM (highest dose often 75.3 µM), without a hit: at the highest dose activity, negative = inhibition, usual class: inhibitors; AID 1030; 220,000 tested, 7.3% active; Purified ALDH1A1, NADH fluorescence, propionaldehyde substrate;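 also: potency is read from the fitted curve at half-maximal effect; plate controls were no enzyme wells and a reference inhibitor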
# Target sequence (P00352 whole entry, looked up): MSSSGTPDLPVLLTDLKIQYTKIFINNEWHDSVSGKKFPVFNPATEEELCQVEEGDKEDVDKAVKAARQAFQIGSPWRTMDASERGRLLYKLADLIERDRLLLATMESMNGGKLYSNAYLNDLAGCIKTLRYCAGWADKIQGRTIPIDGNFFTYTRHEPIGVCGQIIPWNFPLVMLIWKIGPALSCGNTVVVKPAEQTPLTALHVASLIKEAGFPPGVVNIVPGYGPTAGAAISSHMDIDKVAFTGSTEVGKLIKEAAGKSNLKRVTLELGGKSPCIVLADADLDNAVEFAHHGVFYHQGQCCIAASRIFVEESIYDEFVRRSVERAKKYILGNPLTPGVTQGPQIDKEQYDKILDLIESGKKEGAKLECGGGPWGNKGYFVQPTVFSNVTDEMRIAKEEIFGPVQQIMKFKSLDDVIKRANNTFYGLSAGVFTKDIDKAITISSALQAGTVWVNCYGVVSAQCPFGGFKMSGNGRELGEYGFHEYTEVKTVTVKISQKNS
# * hit, by the source's call; u = inconclusive; x = no result shown; [ ] = dose if it differs, or a comment. Unless noted, calls follow the shape of the dose curve; as a rule, active = well fitted inhibition curve with a large enough effect (not every such curve was filed as active); inconclusive = small, poorly fitted or top-dose-only effect, or another doubt; inactive = no such curve, though single readings can be large or run the other way. Unless noted, % is scaled to controls: 0 for no effect and ±100 for the full control effect.
SMILES,PNC inhibitor,HPGD inh,ALDH1A1 inh
c1ccc(C2[C@H]3CN(CC4CCCCC4)[C@H](c4ccccc4)C34CC2(c2cccnc2)C4)cc1 (stereo partly specified),x,1%,u
C=CCOc1ccc(CNc2nccs2)cc1OCC,74,-19%,u
CC(C)(C)NC(=O)NC(=O)COC(=O)c1nc(-c2ccccc2)n(-c2cccc(C(F)(F)F)c2)n1,-112*,-18%,8%
COc1ccc(-n2ncc3c(=O)n(Cc4c(F)cccc4Cl)cnc32)cc1,x,x,28µM*
COc1cccc(C2(O)CCN(C(=O)C3CCC3)CC2)c1,-29,-6%,1%
C=CCNC(=O)c1oc2ccc(S(=O)(=O)N(CC)CC)cc2c1C,-29,20µM*,20µM*
O=C(NCCCCNC(=O)c1ccco1)c1ccco1,6,-6%,2%
CCC1(C)CC(CC(=O)O)(c2ccccc2OC)CCO1 (stereo unspecified),-18,1%,4%
CNc1nc(-c2ccc(C(=O)N(C)C)cc2)nc2ccccc12,x,x,4%
CCOC(=O)C1(C)/C(=N/Nc2ccccc2)C(=O)C(=O)N1c1ccccc1 (stereo unspecified),-8,-15%,u
CN(C)CCNC(C(=O)Nc1cc(Cl)cc(Cl)c1)c1ccccc1 (stereo unspecified),x,x,6%
Cc1nn(Cc2ccc(F)cc2)c2sc(C(=O)Nc3ccc(N4CCOCC4)cc3N3CCOCC3)cc12,12,-20%,-10%
CCc1cc2c(N3CCCCC3)ncnc2s1,34,-27%,20µM*
O=C(NCCO)/C(=C/c1cccc([N+](=O)[O-])c1)NC(=O)c1ccco1,x,x,3%
COc1cccc(C(=O)/C=C/c2ccc(N3CCCCC3)c([N+](=O)[O-])c2)c1,30,-6%,14µM*
COc1cc(C)nc(NS(=O)(=O)c2ccc(C)cc2)n1,19,-8%,5%
CC1CCc2c(nc3ncnn3c2N2CCN(c3ccccc3)CC2)C1 (stereo unspecified),-5,-12%,u
COc1ccc(/C=C/CN2CCC(CO)(Cc3ccccc3Cl)CC2)cc1,x,x,0%
Cc1ccc(C2C3CSCC=C3C(C#N)=C(N)C2(C#N)C#N)cc1 (stereo unspecified),12,-28%,8.9µM*
COc1ccc(/C=N/NC(=O)c2cccnc2)cc1COc1ccc([N+](=O)[O-])c(C)c1,x,x,10µM*
CC(C)NC(=O)c1onc(CSc2ccccc2F)c1C(=O)O,-84*,-4%,-14%
O=C1C2C3C=CC(CNS(=O)(=O)c4ccccc4)(O3)C2C(=O)N1c1ccc(Cl)cc1 (stereo unspecified),-19,22µM*,0.63µM*
COc1ccc(Cl)cc1NC(=S)N(CCCN1CCOCC1)Cc1cn(C)c2ccccc12,u,28µM*,-14%
N#Cc1nc(-c2ccco2)oc1NCc1cccnc1,36,u,u
CCOC(=O)N1CCN(C(=O)c2cccc(NS(=O)(=O)c3ccc(F)c(F)c3)c2)CC1,-89*,-2%,18%
SMILES,PNC inhibitor,HPGD inh,ALDH1A1 inh
C=C1C(=O)OC2C[C@@]3(C)CCCC(=C)[C@@H]3CC12 (stereo partly specified),x,-4%,-7%
Clc1cccc(-c2cc3nc4c(c(N5CCOCC5)n3n2)CCCC4)c1,16,u,u
COc1ccccc1/C=C1\SC(=S)N(N2C(=O)CCCC2=O)C1=O,x,x,25µM*
CCCC(=O)OCC(=O)NCc1ccc(Cl)cc1,x,x,5%
O=C(COc1ccc2ccccc2c1)Nc1ccc(S(=O)(=O)N2CCCCCC2)cc1,-25,-8%,2%
CCOC(=O)c1c(C)[nH]c(NC(=O)N2CCOCC2)c1C,14,-10%,5%
CN(C)C(=O)C(=O)c1cccn1-c1cccc(Cl)c1C#N,x,x,-1%
Cc1ccc2nc(NC(=O)CN3C(=O)C4CC=CCC4C3=O)sc2c1 (stereo unspecified),x,x,0%
CCn1c(SCC(=O)N/N=C/C(C)=C\c2ccco2)nnc1-c1ccccc1,-24,-16%,u
CN1C2C=C(N(CCc3c[nH]c4ccccc34)C(=O)c3ccc(Cl)cc3)CC1CC2 (stereo unspecified),8,-3%,1%
O=C(O)c1ccc(CSc2nnc(-c3ccco3)o2)cc1,-2,-19%,u
COc1ccccc1/C=N/NC(=O)c1ccc(N(C)S(=O)(=O)c2ccccc2)cc1,x,x,-7%
C=CCN1C(=O)C(CC(=O)O)SC1=Nc1ccc(N=Nc2ccccc2)cc1 (stereo unspecified),x,x,-13%
COc1ccc(C(=O)N(C)Cc2ccccc2)cc1Br,-18,-24%,-3%
CCC(CC)C(=O)Nc1cccc(/C(C)=N/NC(=O)c2ccccc2Cl)c1,16,-22%,13µM*
CCc1ccc(NC(=O)Cn2cnc3c(=O)n(C)c(=O)n(C)c32)cc1,x,x,1%
